According to PubChem BioAssay (Tox21):
Results filed as inconclusive are left out. Activity calls are given as the source filed them. Unless noted, calls come from the whole dose curve; as a rule, active = well fitted curve in the direction sought with a large enough effect in the repeat runs; inconclusive = weak or mixed curves; inactive = no such curve, though single readings can be large; an effect the other way counts as inactive or inconclusive.

How the values were obtained:
[1] = qHTS RealTime-Glo MT Cell Viability Assay in HEK293 cells - 0 hour (AID 1224880); note: top concentration of the series differs between compounds; nearly all actives have a fitted effect of over 45% in size
Summary of the method: (§1)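 Nonlytic bioluminescent viability monitoring. HEK293 at 600 cells/well with reagent; 5 h settle; compound transfer by pintool; plates held at 37 C and read at set time points.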

[2] = A CellTox Green Cytotoxicity Assay to monitor cytotoxicity in HEK293 cells - 32 hour (AID 1224881); note: nearly all actives have a fitted effect of over 40% in size
Summary of the method: (§2)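 Cytotoxicity was tracked continuously in HEK293 cells by a DNA-binding dye excluded from viable cells. Compounds were transferred in DMSO 5 h after seeding; fluorescence was recorded at intervals up to 40 h.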

[3] = A CellTox Green Cytotoxicity Assay to monitor cytotoxicity in HepG2 cells - 0 hour (AID 1224882); note: nearly all actives have a fitted effect of over 35% in size
Summary of the method: (§3)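 Real-time, homogeneous cytotoxicity readout: dead-cell DNA staining by CellTox Green in HepG2 monolayers, fluorescence measured at timed intervals up to 40 h of continuous compound exposure.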

[4] = A CellTox Green Cytotoxicity Assay to monitor cytotoxicity in HepG2 cells - 32 hour (AID 1224883); note: nearly all actives have a fitted effect of over 50% in size
Summary of the method: as §3

[5] = A CellTox Green Cytotoxicity Assay to monitor cytotoxicity in HEK293 cells - 8 hour (AID 1224884); note: nearly all actives have a fitted effect of over 35% in size
Summary of the method: as §2

[6] = qHTS RealTime-Glo MT Cell Viability Assay in HepG2 cells - 16 hour (AID 1224885); note: nearly all actives have a fitted effect of over 50% in size
Summary of the method: (§4)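 HepG2 suspension premixed with RealTime-Glo reagents is plated at 600 cells per well and left 5 h at 37 C/5% CO2. Compounds in DMSO then go in, and bioluminescence reflecting viable cell number is recorded over 40 h.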

[7] = qHTS RealTime-Glo MT Cell Viability Assay in HEK293 cells - 24 hour (AID 1224886); note: top concentration of the series differs between compounds; nearly all actives have a fitted effect of over 50% in size
Summary of the method: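 Reads taken at 0, 8, 16, 24, 32 and 40 h from the same wells. HEK293 cells (600/well) carried RealTime-Glo reagents from seeding, with compound added after a 5 h settle at 37 C.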

[8] = qHTS RealTime-Glo MT Cell Viability Assay in HEK293 cells - 8 hour (AID 1224887); note: top concentration of the series differs between compounds; nearly all actives have a fitted effect of over 50% in size
Summary of the method: as §1

[9] = A CellTox Green Cytotoxicity Assay to monitor cytotoxicity in HEK293 cells - 16 hour (AID 1224888); note: nearly all actives have a fitted effect of over 35% in size
Summary of the method: as §2

[10] = qHTS RealTime-Glo MT Cell Viability Assay in HepG2 cells - 0 hour (AID 1224889); note: nearly all actives have a fitted effect of over 50% in size
Summary of the method: as §4

[11] = A CellTox Green Cytotoxicity Assay to monitor cytotoxicity in HepG2 cells - 8 hour (AID 1224890); note: nearly all actives have a fitted effect of over 45% in size
Summary of the method: as §3

[12] = qHTS assay to identify small molecule antagonists of the estrogen receptor alpha (ER-alpha) signaling pathway using the BG1 cell line in the presence of 0.1 nM 17-beta-estradiol - cell viability counter screen (AID 1259241); note: nearly all actives have a fitted effect of over 40% in size
Summary of the method: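 Cytotoxicity counter-screen: live-cell protease activity measured by fluorescence (30 min reagent step) in the same wells. Cells were VM7Luc4E2 with endogenous ER-alpha and ERE-driven luciferase, treated 22 hr at 37C alongside 0.1 nM 17beta-estradiol final.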

[13] = qHTS assay to identify small molecule antagonists of the androgen receptor (AR) signaling pathway using the MDA cell line in the presence of 0.5 nM R1881 - cell viability counter screen (AID 1259242); note: nearly all actives have a fitted effect of over 45% in size
Summary of the method: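 Cytotoxicity toward MDA-kb2 cells is measured by CellTiter-Fluor live-cell protease fluorescence after 16 hr compound exposure at 37C in the presence of 0.5 nM R1881 stimulator.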

[14] = molecular target: Estrogen receptor (Homo sapiens) (UniProt P03372); experiment: qHTS assay to identify small molecule antagonists of the estrogen receptor alpha (ER-alpha) signaling pathway using the BG1 cell line in the presence of 0.1 nM 17-beta-estradiol (AID 1259244); note: nearly all actives have a fitted effect of over 50% in size
Estrogen receptor (Homo sapiens), sequence (P03372 whole entry, looked up): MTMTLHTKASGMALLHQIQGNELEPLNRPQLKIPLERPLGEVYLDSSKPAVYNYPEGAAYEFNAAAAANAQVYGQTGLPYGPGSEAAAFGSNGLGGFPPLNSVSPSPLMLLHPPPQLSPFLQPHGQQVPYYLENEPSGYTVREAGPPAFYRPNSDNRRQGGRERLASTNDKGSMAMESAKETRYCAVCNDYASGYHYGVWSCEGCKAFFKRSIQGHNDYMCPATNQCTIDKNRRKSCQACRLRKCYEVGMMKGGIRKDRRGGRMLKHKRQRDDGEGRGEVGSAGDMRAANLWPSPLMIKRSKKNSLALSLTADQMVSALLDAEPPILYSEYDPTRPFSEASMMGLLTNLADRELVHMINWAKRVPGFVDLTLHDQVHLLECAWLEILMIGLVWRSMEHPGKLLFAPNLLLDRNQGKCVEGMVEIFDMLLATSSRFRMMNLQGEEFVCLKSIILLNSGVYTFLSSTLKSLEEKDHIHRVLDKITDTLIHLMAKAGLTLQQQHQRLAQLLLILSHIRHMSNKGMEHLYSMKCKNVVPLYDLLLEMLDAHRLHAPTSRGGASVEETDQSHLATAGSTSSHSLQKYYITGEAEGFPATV
Summary of the method: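 After 5 days in hormone-depleted medium (charcoal-stripped serum, no phenol red), VM7Luc4E2 cells were seeded, incubated 24 h, then co-treated with compound and 0.1 nM (final) estradiol for 22 h before luminescence detection.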

[15] = qHTS assay to identify small molecule phospholipidosis (PLD) inducers (AID 1259344; active = well fitted curve in the direction sought with a large enough effect; an effect the other way counts as inactive or inconclusive)
Summary of the method: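 Phospholipidosis is scored by imaging LipidTOX-stained pits in HepG2 cells exposed to compound for 24 h at 37 C; pit counts and integrated intensities per well and per cell serve as outputs.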

[16] = qHTS assay to identify small molecule HDAC inhibitors (AID 1259364); note: top concentration of the series differs between compounds; nearly all actives have a fitted effect of over 45% in size
Summary of the method: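 Homogeneous cell-based luminescent assay of endogenous class I/II HDAC activity; HCT-116 cells, 2 h compound exposure, 30 min HDAC-Glo development at RT.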

[17] = qHTS assay to identify small molecule HDAC inhibitors - cell viability counter screen (AID 1259365)
Summary of the method: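 CellTiter-Glo luminescence (30 min, room temperature) reported viability after a 2 h compound exposure at 37 C. Cells: wild-type HCT-116, 1,500 per well, seeded the night before.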

[18] = qHTS assay to identify small molecule agonists of the sonic hedgehog signaling (Shh) pathway - cell viability counter screen (AID 1259366); note: nearly all actives have a fitted effect of over 50% in size
Summary of the method: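 Cytotoxicity counter screen: CellTiter-Fluor reagent added after 23 h compound exposure, then 1 h at 37C and fluorescence read. Cells were 3T3 Gli1-Luc, seeded 2,000 per well and dosed 4 h post-plating.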

[19] = qHTS assay to identify small molecule antagonists of the sonic hedgehog signaling (Shh) pathway - cell viability counter screen (AID 1259367); note: nearly all actives have a fitted effect of over 55% in size
Summary of the method: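 Cells: 3T3 Gli1-Luc, 2,000/well, 4 hr pre-incubation. Compounds in DMSO, then conditioned medium. Incubation 24 hr, 37C, 5% CO2. CellTiter-Fluor at 23 hr, 1 hr, fluorescence.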

[20] = molecular target: Androgen receptor (Homo sapiens) (UniProt P10275); experiment: qHTS assay to identify small molecule antagonists of the androgen receptor (AR) signaling pathway using the MDA cell line in the presence of 0.5 nM R1881 (AID 1259243); note: nearly all actives have a fitted effect of over 50% in size
Androgen receptor (Homo sapiens), sequence (P10275 whole entry, looked up): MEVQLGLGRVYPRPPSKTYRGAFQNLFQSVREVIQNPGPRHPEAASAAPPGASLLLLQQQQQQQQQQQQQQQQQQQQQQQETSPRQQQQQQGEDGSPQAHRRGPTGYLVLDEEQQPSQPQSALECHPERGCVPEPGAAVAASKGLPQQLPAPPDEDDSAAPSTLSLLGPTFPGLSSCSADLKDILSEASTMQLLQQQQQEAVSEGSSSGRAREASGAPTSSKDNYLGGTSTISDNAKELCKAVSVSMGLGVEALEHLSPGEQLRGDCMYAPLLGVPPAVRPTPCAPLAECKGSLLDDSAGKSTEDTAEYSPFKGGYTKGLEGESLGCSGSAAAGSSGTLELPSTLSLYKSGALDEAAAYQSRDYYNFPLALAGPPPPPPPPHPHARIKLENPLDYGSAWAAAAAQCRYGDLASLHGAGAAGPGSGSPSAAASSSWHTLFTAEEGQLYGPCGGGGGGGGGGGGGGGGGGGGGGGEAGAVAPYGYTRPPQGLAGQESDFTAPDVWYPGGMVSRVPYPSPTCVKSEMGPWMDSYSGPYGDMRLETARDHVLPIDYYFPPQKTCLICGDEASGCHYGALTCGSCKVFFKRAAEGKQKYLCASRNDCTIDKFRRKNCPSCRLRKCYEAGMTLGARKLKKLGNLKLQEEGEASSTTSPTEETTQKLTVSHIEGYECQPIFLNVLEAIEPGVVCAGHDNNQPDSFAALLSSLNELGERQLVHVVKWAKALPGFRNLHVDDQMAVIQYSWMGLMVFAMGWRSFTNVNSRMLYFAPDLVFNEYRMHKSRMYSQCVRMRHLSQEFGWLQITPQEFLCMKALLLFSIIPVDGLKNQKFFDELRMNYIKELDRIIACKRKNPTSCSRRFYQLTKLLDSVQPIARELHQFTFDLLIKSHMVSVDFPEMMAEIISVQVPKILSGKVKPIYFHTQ
Summary of the method: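 Steps: seed MDA-kb2 cells, incubate 5 hr at 37C; pin-transfer compounds in DMSO; add R1881 to 0.5 nM final; incubate 16 hr; add ONE-Glo, wait 30 min at room temperature; read luminescence.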
% is set by controls: 0 for no effect and ±100 for the full control effect.

CCN(CCO)CCn1c(Cc2ccccc2)nc2c1c(=O)n(C)c(=O)n2C
inactive: outcome [1] | Potency [2] | outcome [3] | Potency [4] | Potency [5] | Potency [6] | Potency [7] | Potency [8] | Potency [9] | outcome [10] | Potency [11] | outcome [12] | Potency [13] | Potency [14] | PLD induction [15] -2.9% [at 7.66 µM] | Potency [16] | outcome [17] | Potency [18] | Potency [19]

CCCCS(=O)(=O)Cl
inactive: outcome [1] | Potency [2] | outcome [3] | Potency [4] | Potency [5] | Potency [6] | Potency [7] | Potency [8] | Potency [9] | outcome [10] | Potency [11] | outcome [12] | Potency [13] | Potency [16] | outcome [17] | Potency [18]

CCCN1CCC[C@@H]2Cc3[nH]ncc3C[C@H]21
inactive: outcome [1] | Potency [2] | outcome [3] | Potency [4] | Potency [5] | Potency [6] | Potency [7] | Potency [8] | Potency [9] | outcome [10] | Potency [11] | outcome [12] | Potency [13] | Potency [14] | Potency [15] | Potency [16] | outcome [17] | Potency [18] | Potency [19]

S=C=S
inactive: outcome [1] | Potency [2] | outcome [3] | Potency [4] | Potency [5] | Potency [6] | Potency [7] | Potency [8] | Potency [9] | outcome [10] | Potency [11] | outcome [12] | Potency [13] | Potency [14] | Potency [15] | outcome [17] | Potency [18] | Potency [19]

C=CCCC#N
inactive: outcome [1] | Potency [2] | outcome [3] | Potency [4] | Potency [5] | Potency [6] | Potency [7] | Potency [8] | Potency [9] | outcome [10] | Potency [11] | outcome [12] | Potency [13] | Potency [14] | Potency [16] | outcome [17] | Potency [18]

COc1ccc(CN2CCNCC2)c(OC)c1OC
inactive: outcome [1] | Potency [2] | outcome [3] | Potency [4] | Potency [5] | Potency [6] | Potency [7] | Potency [8] | Potency [9] | outcome [10] | Potency [11] | outcome [12] | Potency [13] | Potency [14] | Potency [15] | Potency [16] | outcome [17] | Potency [18] | Potency [19]

CCOC(=O)CC(SP(=S)(OC)OC)C(=O)OCC (centres undefined)
inactive: outcome [1] | Potency [2] | outcome [3] | Potency [4] | Potency [5] | Potency [6] | Potency [7] | Potency [8] | Potency [9] | outcome [10] | Potency [11] | outcome [12] | Potency [13] | Potency [20] | Potency [14] | Potency [15] | Potency [16] | outcome [17] | Potency [18] | Potency [19]

COC(=O)[C@@H](N)CCCN/C(N)=N/[N+](=O)[O-]
inactive: outcome [1] | Potency [2] | outcome [3] | Potency [4] | Potency [5] | Potency [6] | Potency [7] | Potency [8] | Potency [9] | outcome [10] | Potency [11] | outcome [12] | Potency [13] | Potency [15] | Potency [16] | outcome [17] | Potency [18] | Potency [19]

COc1cccc(C=O)c1
inactive: outcome [1] | Potency [2] | outcome [3] | Potency [4] | Potency [5] | Potency [6] | Potency [7] | Potency [8] | Potency [9] | outcome [10] | Potency [11] | outcome [12] | Potency [13] | Potency [14] | outcome [17] | Potency [19]

CCCCCCCC(=O)Cl
inactive: outcome [1] | Potency [2] | outcome [3] | Potency [4] | Potency [5] | Potency [6] | Potency [7] | Potency [8] | Potency [9] | outcome [10] | Potency [11] | outcome [12] | Potency [13] | Potency [14] | outcome [17] | Potency [18]

NCCOS(=O)(=O)O
inactive: outcome [1] | Potency [2] | outcome [3] | Potency [4] | Potency [5] | Potency [6] | Potency [7] | Potency [8] | Potency [9] | outcome [10] | Potency [11] | outcome [12] | Potency [13] | Potency [14] | Potency [16] | outcome [17] | Potency [18] | Potency [19]

O=C(O)C(Br)(Br)Br
inactive: outcome [1] | Potency [2] | outcome [3] | Potency [4] | Potency [5] | Potency [6] | Potency [7] | Potency [8] | Potency [9] | outcome [10] | Potency [11] | outcome [12] | Potency [13] | Potency [14] | Potency [16] | outcome [17] | Potency [18] | Potency [19]

O=C(NC(=O)c1c(F)cccc1F)Nc1cc(Cl)c(F)c(Cl)c1F
inactive: outcome [1] | Potency [2] | outcome [3] | Potency [4] | Potency [5] | Potency [6] | Potency [7] | Potency [8] | Potency [9] | outcome [10] | Potency [11] | outcome [12] | Potency [13] | Potency [14] | Potency [16] | outcome [17] | Potency [18] | Potency [19]

CCc1cc(OC)c(C[C@H](C)N)cc1OC
inactive: outcome [1] | Potency [2] | outcome [3] | Potency [4] | Potency [5] | Potency [6] | Potency [7] | Potency [8] | Potency [9] | outcome [10] | Potency [11] | outcome [12] | Potency [13] | Potency [15] | Potency [16] | outcome [17]

O=C(CCl)NCO
inactive: outcome [1] | Potency [2] | outcome [3] | Potency [4] | Potency [5] | Potency [6] | Potency [7] | Potency [8] | Potency [9] | outcome [10] | Potency [11] | outcome [12] | Potency [13] | Potency [14] | Potency [16] | outcome [17] | Potency [18] | Potency [19]

CCC(CC)(CNC(=O)CCCO)c1cccc(OC)c1
inactive: outcome [1] | Potency [2] | outcome [3] | Potency [4] | Potency [5] | Potency [6] | Potency [7] | Potency [8] | Potency [9] | outcome [10] | Potency [11] | outcome [12] | Potency [13] | Potency [20] | Potency [14] | Potency [16] | outcome [17] | Potency [18]
